Test results as given in PubChem BioAssay (NCATS).
Records with an inconclusive call do not appear. The source made the active and inactive calls. Calls come from the whole dose curve; as a rule, active = well fitted curve in the direction sought with a large enough effect; inconclusive = small, poorly fitted or top-dose-only effect, or another doubt; inactive = no such curve, though single readings can be large; an effect the other way counts as inactive or inconclusive.

Assays:
[1] = qHTS of pediatric cancer cell lines to identify multiple opportunities for drug repurposing: Primary screen for RD cells (AID 1347104); note: nearly all actives have a fitted effect of over 55% in size; note: potency is the fitted concentration of half-maximal effect
Summary of the method: (§1)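 Viability was measured as metabolically active cells after 48 hours of treatment, read by CellTiter-Glo luminescence. Compounds were tested at multiple final concentrations, giving concentration-response curves.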

[2] = qHTS of pediatric cancer cell lines to identify multiple opportunities for drug repurposing: Primary screen for MG 63 (6-TG R) cells (AID 1347105); note: nearly all actives have a fitted effect of over 50% in size; note: potency is the fitted concentration of half-maximal effect
Summary of the method: as §1

[3] = qHTS of pediatric cancer cell lines to identify multiple opportunities for drug repurposing: Primary screen for control Hh wild type fibroblast cells (AID 1347106);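 note: series mostly up to about 46 µM; a drop in luminescence marks cytotoxicity and a rise apparent proliferation; nearly all actives have a fitted effect of over 55% in size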
Summary of the method: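 Cells (500-1,000/well) in growth media were settled 5 h at 37 degrees C, then given compounds for 48 h. Viability was read as CellTiter-Glo luminescence. Primary runs used MIPE at 11 points (0.78 nM-46 µM) and NPC at 8 points (0.59 nM-46 µM); follow-ups used 11 points.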

[4] = qHTS of pediatric cancer cell lines to identify multiple opportunities for drug repurposing: Primary screen for Rh41 cells (AID 1347108); note: nearly all actives have a fitted effect of over 70% in size; note: potency is the fitted concentration of half-maximal effect
Summary of the method: as §1

[5] = qHTS of pediatric cancer cell lines to identify multiple opportunities for drug repurposing: Primary screen for Rh30 cells (AID 1347107); note: nearly all actives have a fitted effect of over 75% in size; note: potency is the fitted concentration of half-maximal effect
Summary of the method: (§2)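 Cells (500-1,000/well) rested 5 h, then received compounds for 48 h; metabolically active cells were measured by CellTiter-Glo luminescence. Final concentrations spanned up to 46 µM (MIPE, 11-point) or 0.59 nM-46 µM (NPC, 8-point) in primary screens, 11-point in follow-ups.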

[6] = qHTS of pediatric cancer cell lines to identify multiple opportunities for drug repurposing: Confirmatory screen for A673 cells (AID 1347110);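 note: cells exposed to compound for 48 h before the viability read; nearly all actives have a fitted effect of over 65% in size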; note: potency is the fitted concentration of half-maximal effect
Summary of the method: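 Concentration-response curves came straight from titrations: 11 points (0.78 nM to 46 µM) for MIPE and several concentrations (0.59 nM to 46 µM) for NPC in primary, 11 points in follow-up. Readout: ATP luminescence at 48 h.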

[7] = qHTS of pediatric cancer cell lines to identify multiple opportunities for drug repurposing: Confirmatory screen for SK-N-MC cells (AID 1347111);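 note: potency is the fitted concentration of half-maximal effect; cells exposed to compound for 48 h before the readout; nearly all actives have a fitted effect of over 70% in size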
Summary of the method: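 Seed 500-1,000 cells/well; rest 5 h at 37 degrees C. Pin-transfer compounds, 11-point titration. Incubate 48 h. Add CellTiter-Glo, 15 min RT, read luminescence.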

[8] = qHTS of pediatric cancer cell lines to identify multiple opportunities for drug repurposing: Confirmatory screen for BT-12 cells (AID 1347112); note: nearly all actives have a fitted effect of over 55% in size; note: potency is the fitted concentration of half-maximal effect
Summary of the method: as §2

[9] = qHTS of pediatric cancer cell lines to identify multiple opportunities for drug repurposing: Confirmatory screen for LAN-5 cells (AID 1347113); note: nearly all actives have a fitted effect of over 65% in size; note: potency is the fitted concentration of half-maximal effect
Summary of the method: as §2

[10] = qHTS of pediatric cancer cell lines to identify multiple opportunities for drug repurposing: Confirmatory screen for DAOY cells (AID 1347114); note: nearly all actives have a fitted effect of over 65% in size; note: potency is the fitted concentration of half-maximal effect
Summary of the method: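 Viability measured as metabolically active cells via CellTiter-Glo luminescence following 48 hours of compound exposure, 11-point dilutions in confirmatory testing. 500-1,000 cells/well plated 5 hours before dosing; controls were DMSO and 2.3 µM bortezomib.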

Measured: Potency

C#C[C@]1(O)CC[C@H]2[C@@H]3CCc4cc(OC)ccc4[C@H]3CC[C@@]21C
inactive: [1] | [2] | [3] | [4]

CC(=O)Nc1ccc(OC(=O)c2ccccc2OC(C)=O)cc1
inactive: [1] | [2] | [3] | [4]

COc1cc(C(=O)NCc2ccc(OCCN(C)C)cc2)cc(OC)c1OC
inactive: [1] | [2] | [3] | [4]

CCOCCn1c(N2CCCN(C)CC2)nc2ccccc21
inactive: [1] | [3] | [5] | [4]

CCN1/C(=C/C=C/c2sc3ccccc3[n+]2CC)Sc2ccccc21
active: [1] 1160 nM | [2] 1840 nM | [5] 3260 nM | [4] 1640 nM | [6] 456 nM | [7] 827 nM | [8] 1170 nM | [9] 737 nM | [10] 362 nM

CO[C@H]1C=CO[C@@]2(C)Oc3c(C)c(O)c4c(O)c(c(/C=N/N5CCN(C)CC5)c(O)c4c3C2=O)NC(=O)/C(C)=C\C=C[C@H](C)[C@H](O)[C@@H](C)[C@@H](O)[C@@H](C)[C@H](OC(C)=O)[C@@H]1C
inactive: [1] | [2] | [5] | [4]

COc1ccccc1N1CCN(CCCCNC(=O)c2ccc(-c3ccc(C(C)=O)cc3)cc2)CC1
inactive: [1] | [2] | [3] | [4]

CN(C)C(=O)Nc1ccc(Cl)c(Cl)c1
inactive: [1] | [2] | [3] | [4] | [6] | [10]

O=[N+]([O-])c1ccc(/C=N\O)o1
inactive: [1] | [2] | [3] | [4] | [6] | [8] | [9]
active: [7] 5850 nM

O=C(CN1CCN(Cc2ccc3c(c2)OCO3)CC1)N1c2ccccc2Sc2ccccc21
inactive: [1] | [2] | [3] | [4]

O=C(Nc1ccccc1)OCC(CN1CCCCC1)OC(=O)Nc1ccccc1 (configuration not stated)
active: [1] 29900 nM
inactive: [3]

COc1cc(O)c(C(=O)c2ccccc2)cc1S(=O)(=O)O
inactive: [1] | [2] | [3] | [4]

CC(=O)OCC1=C(C(=O)O)N2C(=O)[C@@H](NC(=O)CSc3ccncc3)[C@H]2SC1
inactive: [1] | [2] | [3] | [4]

CC(C)(C)NCC(O)COc1cccc2c1C[C@H](O)[C@H](O)C2 (some centres not stated)
inactive: [1] | [2] | [3] | [4]

CCCc1ncc(C[n+]2ccccc2C)c(N)n1
inactive: [1] | [2] | [3] | [4]

CCC1Nc2cc(Cl)c(S(N)(=O)=O)cc2S(=O)(=O)N1 (configuration not stated)
inactive: [1] | [2] | [3] | [4]

O=C(O)Cc1csc(-c2ccc(Cl)cc2)n1
inactive: [1] | [2] | [3] | [4]

N#C/C(=C1\SCC(c2ccccc2Cl)S1)n1ccnc1 (configuration not stated)
inactive: [1] | [2] | [3] | [4]

CN1CCN(C2=Nc3ccccc3Sc3ccc(Cl)cc32)CC1
inactive: [1] | [2] | [3] | [4]

CCNC(=O)/C=C/c1cccc(Br)c1
inactive: [1] | [2] | [3] | [4]

CCCCCCCCCCCCCCCC(=O)O
inactive: [1] | [3] | [5] | [4]

C[C@@]12C(=O)OC(=O)[C@]1(C)C1CCC2O1
active: [1] 4730 nM | [2] 1680 nM | [4] 2660 nM | [6] 7370 nM | [7] 3290 nM | [8] 8270 nM | [9] 2930 nM | [10] 2930 nM

CCOc1ccc(NC(C)=O)cc1
inactive: [1] | [2] | [3] | [4]

CCN(CC)CCNC(=O)c1cc(Br)c(N)cc1OC
inactive: [1] | [3] | [5] | [4]

NC(=S)N/N=C/c1cccnc1
inactive: [1] | [2] | [3] | [4]

O=C1C(=O)c2ccccc2C(O)=C1C1CCC(c2ccc(Cl)cc2)CC1 (configuration not stated)
inactive: [1] | [2] | [3] | [4]
